A short description of test [1]: qHTS assay to identify small molecule agonists of the sonic hedgehog signaling (Shh) pathway (AID 1259368).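 Further: NIH/3T3-derived 3T3Gli1-Luc cells carrying a stable Gli1-driven firefly luciferase reporter; series mostly up to about 92 µM; nearly all actives have a fitted effect of over 15% in size.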 A digest of the protocol:
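Luminescent signal was taken as a measure of Gli1-controlled luciferase expression in stably transfected NIH/3T3-derived cells that had been treated for 24 hr with compounds delivered in DMSO.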

Test [2] is described as follows: qHTS assay to identify small molecule antagonists of the sonic hedgehog signaling (Shh) pathway (AID 1259369). Further: nearly all actives have a fitted effect of over 45% in size. Further: potency means the concentration at half of the fitted maximal effect. A digest of the protocol:
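Screening used 3T3Gli1-Luc cells at 2,000 per well, compounds delivered in DMSO, and conditioned medium as agonist stimulus; plates incubated 24hr at 37 C and 5% CO2 before a 30min luciferase step.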

Test [3] in a line: qHTS assay to identify small molecule agonists of the estrogen receptor beta (ER-beta) signaling pathway - cell viability counter screen (AID 1259380; active means well fitted curve in the direction sought with a large enough effect in the repeat runs; an effect the other way counts as inactive or inconclusive; further: potency means the concentration at half of the fitted maximal effect; nearly all actives have a fitted effect of over 30% in size). A digest of the protocol: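 Viability of ER-beta-UAS-bla HEK293T cells was determined by CellTiter-Glo luminescence following 16 hr treatment with test compounds at 37C.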
A general note: In qHTS, concentration-response curves come from the screen itself.

Test [4] addresses Androgen receptor (Homo sapiens) (UniProt P10275). As to the kind of experiment: qHTS assay to identify small molecule agonists of the androgen receptor (AR) signaling pathway in the presence of an antagonist (AID 1259381). Further: nearly all actives have a fitted effect of over 15% in size. A digest of the protocol:
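Here, 15-concentration compound series were pin-transferred onto MDA-kb2 MMTV-luciferase cells already dosed with nilutamide (3.0uM final). After 16hr at 37C, ONE-Glo was added and luminescence read 30min later at room temperature.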

Test [5] is described as follows: qHTS assay to identify small molecule antagonists of the estrogen receptor beta (ER-beta) signaling pathway - cell viability counter screen (AID 1259382; active means well fitted curve in the direction sought with a large enough effect in the repeat runs; an effect the other way counts as inactive or inconclusive; further: nearly all actives have a fitted effect of over 55% in size; further: potency means the concentration at half of the fitted maximal effect). The method in brief: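 Tox21 10K library tested in qHTS format on ER-beta-bla HEK293T cells stimulated with 1nM E2; 16 hr treatment at 37C. Same-well CellTiter-Glo luminescence served as the cell viability measure.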

A short description of test [6]: qHTS assay to identify small molecule agonists of the estrogen receptor alpha (ER-alpha) signaling pathway in the presence of an antagonist - cell viability counter screen (AID 1259386; active means well fitted curve in the direction sought with a large enough effect in the repeat runs; an effect the other way counts as inactive or inconclusive;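 further: series mostly up to about 92 µM; cells exposed to compounds for 22 h at 37 °C before the viability read; nearly all actives have a fitted effect of over 30% in size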). The method in brief:
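Fluorescent CellTiter-Fluor viability signal from VM7Luc4E2 cells, with the reagent added during the final hour of a 22hr compound exposure at 37C in the presence of 10.0nM ICI-182,780.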

Test [7] can be described thus: qHTS assay to identify small molecule antagonists of the TGF-beta/Smad signaling pathway - cell viability counter screen (AID 1346824; active means well fitted curve in the direction sought with a large enough effect in the repeat runs; an effect the other way counts as inactive or inconclusive; further: nearly all actives have a fitted effect of over 50% in size). The method in brief: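 Cytotoxicity counter-screen run in the same wells as the beta-lactamase Smad reporter read: CellTiter-Glo luminescence after 30 min at room temperature. HEK 293T SBE-bla cells had 5 hr compound exposure at 37 C with TGF-beta1 (0.25 ng/mL stock).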

Test [8] can be described thus: qHTS assay to identify small molecule agonists of the androgen receptor (AR) signaling pathway in the presence of an antagonist - cell viability counter screen (AID 1259379; active means well fitted curve in the direction sought with a large enough effect in the repeat runs; an effect the other way counts as inactive or inconclusive;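 further: MDA-kb2 human breast cancer cells carrying an MMTV luciferase reporter; series mostly up to about 92 µM; nearly all actives have a fitted effect of over 25% in size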). A digest of the protocol: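 In MDA-kb2 cells (human breast carcinoma, MMTV-luciferase), compounds at 15 concentrations plus 3.0uM nilutamide; 16 hr, 37C, 0% CO2; CellTiter-Fluor fluorescence read for viability.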

The target in test [9] is Estrogen receptor (Homo sapiens) (UniProt P03372). As to the kind of experiment: qHTS assay to identify small molecule agonists of the estrogen receptor alpha (ER-alpha) signaling pathway in the presence of an antagonist (AID 1259383). Further: top concentration of the series differs between compounds; nearly all actives have a fitted effect of over 15% in size. The method in brief:
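In VM7Luc4E2 cells, 4,000 per well, compounds at 15 concentrations were co-incubated 22hr at 37C with 10.0nM final ICI-182,780. Luminescence from the stably transfected 4×ERE-luciferase reporter was recorded 30min after ONE-Glo addition.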

Test [10] can be described thus: qHTS assay to identify small molecule agonists or antagonists of the thyroid stimulating hormone receptor (TSHR) signaling pathway - wild type cell line counter screen (AID 1259384). A digest of the protocol:
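Counter screen in untransfected Hek293: compounds (15-point titration, triplicate) plus phosphodiesterase inhibitor Ro20-1724 added after 18 h plating; 30 min RT. Intracellular cAMP via competitive d2/cryptate immunoassay, 1 h incubation.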

Test [11] addresses Thyrotropin receptor (Homo sapiens) (UniProt P16473). As to the kind of experiment: qHTS assay to identify small molecule antagonists of the thyroid stimulating hormone receptor (TSHR) signaling pathway (AID 1259385). Further: nearly all actives have a fitted effect of over 20% in size. A digest of the protocol:
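Antagonist mode: compound-treated TSHR-expressing HEK293 cells were stimulated with 1.5 ng/mL TSH (final) in presence of Ro20-1724 for 30 min at RT. HTRF cAMP detection after 1 h; each compound tested at 15 concentrations, triplicate.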

Test [12] concerns the target Progesterone receptor (Homo sapiens) (UniProt P06401). As to the kind of experiment: qHTS assay to identify small molecule agonists of the progesterone receptor (PR) signaling pathway (AID 1346784). Further: nearly all actives have a fitted effect of over 30% in size. A digest of the protocol: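 PR-UAS-bla HEK 293T cells (beta-lactamase reporter under UAS) in 2% charcoal-stripped FBS, dosed with 23 nL compound after 6 hr, incubated 16hr at 37C. LiveBLAzer B/G FRET substrate added, fluorescence read after 2 hours.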

Test [13] shares this target. As to the kind of experiment: qHTS assay to identify small molecule antagonists of the progesterone receptor (PR) signaling pathway (AID 1346795; active means well fitted inhibition curve with a large enough effect in the signal ratio in the repeat runs, not every such curve was filed as active; the % refers to the signal ratio). A digest of the protocol:
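PR-UAS-bla HEK293T cells with beta-lactamase reporter under UAS control, in 2% charcoal-stripped FBS, treated with compounds plus 1 nM promegestone (R5020, final) for 16 hr at 37C. Read-out: FRET beta-lactamase substrate fluorescence after 2 hr at room temperature.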

Test [14] is described as follows: qHTS assay to identify small molecule agonists of the TGF-beta/Smad signaling pathway - cell viability counter screen (AID 1346829; active means well fitted curve in the direction sought with a large enough effect in the repeat runs; an effect the other way counts as inactive or inconclusive; further: top concentration of the series differs between compounds; nearly all actives have a fitted effect of over 45% in size). A digest of the protocol: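 Luminescence from CellTiter-Glo, read after a 30 min room-temperature incubation, gives cell viability of SBE-bla HEK 293T cells treated 5 hr with compounds at 37 C.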
Test [15] is described as follows: qHTS assay to identify small molecule agonists of the TGF-beta/Smad signaling pathway (AID 1346859; active means well fitted activation curve with a large enough effect in the signal ratio in the repeat runs, not every such curve was filed as active; the % refers to the signal ratio; further: series mostly up to about 77 µM). A digest of the protocol:
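SBE-bla HEK293T cells plated overnight, then compound exposure for 5 h at 37 C. Beta-lactamase reporter read with LiveBLAzer B/G FRET substrate after 2 h at room temperature, fluorescence at 405 nm excitation, 460/530 nm emission.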

Test [16] concerns the target Thyrotropin-releasing hormone receptor (Homo sapiens) (UniProt P34981). Description: qHTS assay to identify small molecule antagonists of the thyrotropin-releasing hormone receptor (TRHR) signaling pathway (AID 1346877; active means well fitted inhibition curve with a large enough effect in the repeat runs, not every such curve was filed as active; further: series mostly up to about 51 µM). A digest of the protocol:
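In this cell-based calcium flux format, HEK293 cells expressing TRHR received test compound for 5 min before the agonist TRH (1 nM final). Dye loading lasted 2 h at 37 °C.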

A short description of test [17]: qHTS assay to identify small molecule antagonists of the progesterone receptor (PR) signaling pathway - cell viability counter screen (AID 1346798; active means well fitted curve in the direction sought with a large enough effect in the repeat runs; an effect the other way counts as inactive or inconclusive; further: series mostly up to about 92 µM; nearly all actives have a fitted effect of over 50% in size). The method in brief:
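PR-UAS-bla HEK293T cells, 3,000/well in 2% charcoal-stripped FBS medium, dosed with compounds plus R5020 agonist and incubated 16 h at 37C. Viability then measured in the same wells by CellTiter-Glo luminescence after 30 min at RT.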

Test [18] is described as follows: qHTS assay to identify small molecule agonists of the progesterone receptor (PR) signaling pathway - cell viability counter screen (AID 1346799). Further: nearly all actives have a fitted effect of over 45% in size. Further: potency means the concentration at half of the fitted maximal effect. A digest of the protocol:
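Counter screen in the PR-UAS-bla HEK293T wells (2% charcoal-stripped FBS, 16 h compound exposure at 37 C) after the bla read. CellTiter-Glo added, 30 min at room temperature, luminescence read as cell viability.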

The results in this text go back to PubChem BioAssay (Tox21).

Each structure is given as a SMILES string. Records with an inconclusive call do not appear. Calls of active or inactive are those of the source. Unless noted, the call rests on the fitted dose curve.

Chain of Estrogen receptor (Homo sapiens) (P03372 whole entry, looked up): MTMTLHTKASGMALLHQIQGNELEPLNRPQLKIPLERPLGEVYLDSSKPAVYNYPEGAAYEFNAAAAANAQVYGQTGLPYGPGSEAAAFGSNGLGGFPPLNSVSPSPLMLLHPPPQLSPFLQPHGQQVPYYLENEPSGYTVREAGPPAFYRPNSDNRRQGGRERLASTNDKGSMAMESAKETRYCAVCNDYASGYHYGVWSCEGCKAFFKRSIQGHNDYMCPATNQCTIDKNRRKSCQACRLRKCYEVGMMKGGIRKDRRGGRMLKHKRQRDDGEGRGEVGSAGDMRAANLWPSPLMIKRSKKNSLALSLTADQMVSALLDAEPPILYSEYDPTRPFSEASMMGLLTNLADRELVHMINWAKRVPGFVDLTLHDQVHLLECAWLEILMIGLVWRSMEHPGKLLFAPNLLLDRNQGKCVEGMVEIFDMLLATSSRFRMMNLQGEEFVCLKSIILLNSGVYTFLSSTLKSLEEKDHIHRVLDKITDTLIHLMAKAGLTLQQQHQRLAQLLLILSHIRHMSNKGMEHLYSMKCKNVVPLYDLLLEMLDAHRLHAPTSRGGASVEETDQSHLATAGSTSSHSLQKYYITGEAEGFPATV
Chain of Androgen receptor (Homo sapiens) (P10275 whole entry, looked up): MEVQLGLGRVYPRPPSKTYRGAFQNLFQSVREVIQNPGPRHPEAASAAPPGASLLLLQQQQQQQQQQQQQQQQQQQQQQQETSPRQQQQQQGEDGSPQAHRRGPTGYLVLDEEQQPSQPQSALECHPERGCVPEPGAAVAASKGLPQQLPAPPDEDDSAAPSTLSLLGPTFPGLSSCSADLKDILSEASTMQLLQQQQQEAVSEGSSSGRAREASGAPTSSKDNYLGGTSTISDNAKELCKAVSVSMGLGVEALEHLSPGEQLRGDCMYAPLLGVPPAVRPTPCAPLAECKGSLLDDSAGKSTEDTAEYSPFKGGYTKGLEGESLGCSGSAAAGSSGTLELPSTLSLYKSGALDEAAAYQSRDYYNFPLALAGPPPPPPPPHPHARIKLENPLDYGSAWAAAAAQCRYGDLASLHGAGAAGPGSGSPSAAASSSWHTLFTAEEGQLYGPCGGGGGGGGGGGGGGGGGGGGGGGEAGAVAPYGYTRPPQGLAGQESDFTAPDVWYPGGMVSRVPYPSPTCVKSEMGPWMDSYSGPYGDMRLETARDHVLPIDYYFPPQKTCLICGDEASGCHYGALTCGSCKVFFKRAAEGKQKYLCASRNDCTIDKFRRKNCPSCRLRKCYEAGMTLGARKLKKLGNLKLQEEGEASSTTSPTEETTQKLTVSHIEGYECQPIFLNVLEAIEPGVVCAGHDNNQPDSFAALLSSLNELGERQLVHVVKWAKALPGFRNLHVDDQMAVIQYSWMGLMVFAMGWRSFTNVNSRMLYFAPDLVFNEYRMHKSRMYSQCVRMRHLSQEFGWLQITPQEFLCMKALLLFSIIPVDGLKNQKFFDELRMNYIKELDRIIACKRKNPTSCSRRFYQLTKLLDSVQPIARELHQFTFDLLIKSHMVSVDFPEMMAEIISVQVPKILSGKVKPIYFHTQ
Chain of Thyrotropin-releasing hormone receptor (Homo sapiens) (P34981 whole entry, looked up): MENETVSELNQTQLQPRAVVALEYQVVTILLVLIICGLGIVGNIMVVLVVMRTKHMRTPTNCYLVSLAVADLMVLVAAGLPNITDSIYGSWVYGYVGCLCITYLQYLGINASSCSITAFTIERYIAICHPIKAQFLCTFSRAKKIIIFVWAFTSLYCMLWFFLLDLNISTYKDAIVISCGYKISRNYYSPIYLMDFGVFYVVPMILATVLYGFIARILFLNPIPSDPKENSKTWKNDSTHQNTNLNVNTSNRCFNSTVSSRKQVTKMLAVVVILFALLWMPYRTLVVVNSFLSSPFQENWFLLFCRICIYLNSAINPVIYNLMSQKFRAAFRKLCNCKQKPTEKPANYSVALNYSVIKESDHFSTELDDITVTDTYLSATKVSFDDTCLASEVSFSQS
Chain of Thyrotropin receptor (Homo sapiens) (P16473 whole entry, looked up): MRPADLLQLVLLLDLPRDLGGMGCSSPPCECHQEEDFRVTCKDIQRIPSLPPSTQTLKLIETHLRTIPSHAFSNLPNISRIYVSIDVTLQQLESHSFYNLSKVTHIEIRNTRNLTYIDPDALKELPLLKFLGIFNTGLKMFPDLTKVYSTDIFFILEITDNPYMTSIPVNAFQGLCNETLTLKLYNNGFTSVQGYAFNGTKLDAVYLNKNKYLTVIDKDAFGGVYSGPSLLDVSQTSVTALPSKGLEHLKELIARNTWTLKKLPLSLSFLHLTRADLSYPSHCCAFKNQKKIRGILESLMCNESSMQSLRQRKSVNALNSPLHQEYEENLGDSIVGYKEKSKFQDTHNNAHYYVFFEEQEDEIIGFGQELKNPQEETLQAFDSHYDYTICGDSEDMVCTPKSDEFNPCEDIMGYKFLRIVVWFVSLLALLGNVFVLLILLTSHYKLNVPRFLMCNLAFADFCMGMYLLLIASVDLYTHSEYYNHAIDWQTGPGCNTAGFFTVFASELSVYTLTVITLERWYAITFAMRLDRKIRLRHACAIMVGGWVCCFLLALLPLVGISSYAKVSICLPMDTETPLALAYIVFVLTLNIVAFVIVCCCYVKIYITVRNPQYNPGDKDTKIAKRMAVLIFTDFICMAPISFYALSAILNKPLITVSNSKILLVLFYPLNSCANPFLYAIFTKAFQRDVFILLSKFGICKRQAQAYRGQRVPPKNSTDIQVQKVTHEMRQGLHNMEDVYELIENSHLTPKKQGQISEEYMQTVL
Chain of Progesterone receptor (Homo sapiens) (P06401 whole entry, looked up): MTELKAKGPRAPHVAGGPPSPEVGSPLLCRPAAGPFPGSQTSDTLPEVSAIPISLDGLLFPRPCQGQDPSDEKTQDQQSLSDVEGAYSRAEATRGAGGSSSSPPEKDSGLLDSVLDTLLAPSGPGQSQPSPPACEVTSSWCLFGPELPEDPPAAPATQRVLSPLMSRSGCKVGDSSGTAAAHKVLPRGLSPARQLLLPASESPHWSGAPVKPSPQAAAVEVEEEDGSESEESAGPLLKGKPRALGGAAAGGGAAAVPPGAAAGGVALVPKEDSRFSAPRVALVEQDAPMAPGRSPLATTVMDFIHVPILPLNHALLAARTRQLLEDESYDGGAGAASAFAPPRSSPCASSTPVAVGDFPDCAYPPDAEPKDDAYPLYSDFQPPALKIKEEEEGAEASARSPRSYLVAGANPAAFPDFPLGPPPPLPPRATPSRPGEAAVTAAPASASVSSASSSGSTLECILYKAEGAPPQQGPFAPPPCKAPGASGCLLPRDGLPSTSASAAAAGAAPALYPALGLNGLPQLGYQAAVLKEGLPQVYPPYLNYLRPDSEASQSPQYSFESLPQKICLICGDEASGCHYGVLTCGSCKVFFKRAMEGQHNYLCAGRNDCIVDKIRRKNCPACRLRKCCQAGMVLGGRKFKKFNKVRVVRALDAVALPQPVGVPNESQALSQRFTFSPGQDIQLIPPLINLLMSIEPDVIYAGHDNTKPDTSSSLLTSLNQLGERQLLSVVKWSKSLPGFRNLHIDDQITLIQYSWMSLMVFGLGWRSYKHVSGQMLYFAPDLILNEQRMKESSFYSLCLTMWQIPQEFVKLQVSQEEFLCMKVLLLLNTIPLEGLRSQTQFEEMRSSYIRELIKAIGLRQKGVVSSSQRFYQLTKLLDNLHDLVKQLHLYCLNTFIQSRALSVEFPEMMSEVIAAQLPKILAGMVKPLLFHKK

Turning to `CCCCC1C(=O)N(c2ccccc2)N(c2ccc(O)cc2)C1=O` (stereo not given), the Potency entry in [1], in test [4] and in test [6] was “inactive” each time. Further, the values for the Potency in test [2], in test [3] and in test [5] were 7.5 µM (active), 23.7 µM (active) and 29.8 µM (active), respectively. The result in [7] was inactive.
In the case of `CCCCCCCCCCOS(=O)(=O)O`, the Potency result in [1], in test [2], in test [8], in test [5], in test [9] and in test [11] was “inactive” in each case. In addition, the Potency entry in [6], in [12] and in test [13] was “inactive” each time. Further, the molecule was called inactive in test [10], in [7], in test [14], in test [15] and in test [16].
Consider `CC(C)(O)c1ccccc1CC[C@@H](SCC1(CC(=O)O)CC1)c1cccc(/C=C/c2ccc3ccc(Cl)cc3n2)c1`, for which the Potency entry in test [1], in [2], in [8], in test [4], in test [5] and in test [9] was “inactive” each time. Also, the Potency result in test [11], in [6], in [12], in test [13] and in [17] was “inactive” in each case. For the same molecule, the molecule was called inactive in test [10], in [14], in test [15] and in [16].
Consider `NC(=O)Cn1c(=O)cc(CCN2CCN(c3nccc4sccc34)CC2)c2ccc(F)cc21`, for which the Potency result in [1], in test [5], in test [9], in test [12] and in [13] was “inactive” throughout. Further, in test [2], the Potency was 4.86 µM (active). The call in [7], in [14] and in test [16] was inactive.
As to `Cc1ccc(Nc2nccc(N(C)c3ccc4c(C)n(C)nc4c3)n2)cc1S(N)(=O)=O`, the Potency result in test [1], in [8], in test [4], in test [5], in test [9] and in test [12] was “inactive” in each case. The Potency in [2] was 1.88 µM (active). Further, the outcome in test [7], in [14], in test [15] and in test [16] was inactive.
Take `O=[N+]([O-])c1cccc(S(=O)(=O)NCCNS(=O)(=O)c2cccc([N+](=O)[O-])c2)c1`: the Potency entry in [1], in test [2], in [8], in [4], in [5] and in test [9] was “inactive” throughout. Also, the Potency entry in test [6], in [12], in [13], in [17] and in test [18] was “inactive” in each case. For the same molecule, the molecule was called inactive in [14], in test [15] and in test [16].
In the case of `Cc1cnc(C)c(C)n1`, the Potency entry in test [1], in [2], in test [8], in [11], in [6] and in test [12] was “inactive” in each case. Also, the Potency entry in [13] was “inactive”. Also, the molecule was called inactive in test [10], in test [7], in test [14] and in test [15]. Besides, the Potency in [18] is 28.6 µM (active).
Consider `CCCCC(=O)O[C@]1(C(=O)CO)CC[C@H]2[C@@H]3CCC4=CC(=O)CC[C@]4(C)[C@H]3[C@@H](O)C[C@@]21C`, for which the Potency result in [1], in test [2], in test [8], in test [5], in test [9] and in test [6] was “inactive” each time. In addition, the Potency entry in [13], in test [17] and in [18] was “inactive” throughout. For the same molecule, the result in test [10], in test [14], in [15] and in test [16] was inactive.
